aSyn UTR act: Activators working through SNCA 5'UTR binding (MLPCN) | alpha-synuclein 5'UTR reporter, activators screen | 300,000 compounds, 7.1% hits | activity score, % (tested at 7.5 µM), hits read low | AID 1814; in the data active = activity score below about -60%
Of the large screens only hits and unclear results are named; the others gave an inactive call. The list is a sample of the results.

CCOc1ccc2c(=O)c(Oc3ccccc3OCC)coc2c1	aSyn UTR act -100
CCC(=O)Nc1cccc(NC(=S)NC(=O)c2cccs2)c1	aSyn UTR act -161.1
O=S1(=O)C=C(N2CCOCC2)c2ccccc21	aSyn UTR act -69.8
O=[N+]([O-])/C=C/c1cn(Cc2ccc(Cl)cc2)c2ccccc12	none
Cc1cc(SCC(=O)c2ccccc2)n2ncc(-c3ccccc3)c2n1	aSyn UTR act -138
CN(c1ccc(O)cc1)c1nc(O)c(C2=c3ccccc3=NC2=O)s1	aSyn UTR act -155.5
Cc1ccc(C(=O)Nc2nnn(C)n2)cc1	aSyn UTR act -76
Cc1cccc(-c2noc(-c3ccc(Cl)cc3[N+](=O)[O-])n2)c1	aSyn UTR act -150.6
O=C(Nc1ccc(NC(=O)c2ccco2)c(Cl)c1)c1ccc2c(c1)OCCO2	aSyn UTR act -76.1
Nc1ccccc1-c1nnc(-c2ccc(-c3ccccc3)cc2)o1	aSyn UTR act -191.9
O=C1c2ccccc2C(=O)N1CCc1c[nH]c2ccccc12	aSyn UTR act -172
C#CCSc1ncc(-c2ccccc2)cn1	aSyn UTR act -101
COC(=O)CCC(=O)Nc1nc(-c2ccccc2)cs1	aSyn UTR act -65
COC(=O)CN1C(=O)S/C(=C/c2cc(C)n(C)c2C)C1=O	aSyn UTR act -167.4
CC(C)(C)N1C(=O)c2ccc(C(=O)Nc3nccs3)cc2C1=O	aSyn UTR act -156.2
O=C(COC(=O)Cn1cnc2ccccc21)Nc1cc2c(cc1Cl)C(=O)c1ccccc1C2=O	aSyn UTR act -161.7
Cc1ccc(NC(=O)c2ccc3snnc3c2)cc1C	aSyn UTR act -165
O=C1NC2(CCCCC2)C(=O)N1/N=C/c1ccccc1Br	aSyn UTR act -81
Cc1cccc(NC(=S)NC(=O)c2ccc(-c3ccccc3)cc2)n1	aSyn UTR act -108.5
Cn1nc([N+](=O)[O-])nc1Sc1nnc(-c2ccccc2)o1	none
CCCSc1nnc(NC(=O)Nc2ccccc2)s1	aSyn UTR act -92
O=C(COc1ccc2ccccc2c1Br)Nc1cccnc1	aSyn UTR act -210
O=C(c1ccco1)N1CCc2ccccc21	aSyn UTR act -97.4
O=C(NC(=S)Nc1ccc2nc[nH]c2c1)c1ccccc1	aSyn UTR act -115.8
O=C(Cn1nnc(-c2ccc(OCc3ccccc3F)cc2)n1)N1CCOCC1	aSyn UTR act -69.8
COc1ccc(C(=O)Nc2cnc(NC(=O)c3cccs3)cc2C)cc1	aSyn UTR act -83.0
CCOc1cnc(-c2ccc(OC)cc2)o1	aSyn UTR act -106
CCc1ccc(-c2csc(NC(=O)C3=NN(c4ccccc4)C(=O)CC3)n2)cc1	aSyn UTR act -97
Nc1nc(-c2nc3ccccc3[nH]2)cs1	aSyn UTR act -86
CC(C)COC(=O)c1ccc(NC(=O)C2C3CCC(C3)C2C(=O)O)cc1 (configuration not stated)	aSyn UTR act -131
CCC(=O)Nc1cccc(-c2ccc(N3CCN(C)CC3)nn2)c1	aSyn UTR act -73.5
Cn1c(COc2ccccc2)nc2ccccc21	aSyn UTR act -99
O=C(CSc1ccc2ccccc2n1)c1ccccc1	aSyn UTR act -125
C/C(=N\NC(=O)c1ccc2c(c1)OCO2)c1ccc(O)cc1	aSyn UTR act -64
COc1ccc(Nc2nc(N)c(C(=O)c3ccc(F)cc3)s2)cc1	none
CN(c1ccc(C(=O)Nc2nccs2)cc1)S(=O)(=O)c1ccccc1	aSyn UTR act -103.8
O=C(Nc1nccs1)OCc1ccccc1	aSyn UTR act -80.1
COC(=O)c1ccc(N=Cc2c(C(F)(F)F)[nH][nH]c2=O)cc1	aSyn UTR act -135
Cc1cccc2c1Sc1ccc(Cl)cc1CC2N1CCNCC1 (configuration not stated)	none
Cc1ccc2c(Cl)c(C(=O)NCCc3ccccc3)sc2c1	aSyn UTR act -165.8
COc1cccc(OC)c1-c1nn2c(-c3ccco3)nnc2s1	aSyn UTR act -78
O=C(O)c1ccc(Nc2nc(-c3cccnc3)cs2)cc1	aSyn UTR act -87.7
O=C(Cc1ccccc1)NCc1ccc2c(c1)OCO2	aSyn UTR act -99
CC(C)Cc1cc(-c2ccco2)c(C#N)c(N)n1	none
CCCCN1C(=O)C(=O)N(c2ccccc2)C1=S	aSyn UTR act -135
C/C(=N\NC(=O)COc1ccccc1)c1cccs1	aSyn UTR act -85.0
Cc1ccc(C(=O)NCCc2c[nH]c3ccccc23)c(C)c1	aSyn UTR act -104
CSc1nc(Cl)cc(Nc2ccc(O)cc2)n1	aSyn UTR act -79
COc1ccc(C(=O)/C=C/Sc2nc3ccccc3o2)cc1	aSyn UTR act -169
Cc1ccc(NC(=O)c2ccc3c(c2)OCCO3)cc1S(=O)(=O)Nc1cccc(Cl)c1	aSyn UTR act -95
c1ccc2cc(OCc3nc4ccccc4[nH]3)ccc2c1	aSyn UTR act -167
O=C(Nc1ccccn1)c1ccc(Cl)c(S(=O)(=O)N2CCCCCC2)c1	aSyn UTR act -81
Cc1ccsc1/C=N/n1cnc2sc(C)c(C)c2c1=O	aSyn UTR act -101
Cn1c(SCC(=O)c2ccccc2)ncc(C(=O)Nc2ccccc2)c1=O	aSyn UTR act -67.3
Cc1nc(NC(=O)c2ccccc2)sc1-c1csc(Nc2ccc(Cl)cc2Cl)n1	aSyn UTR act -84
O=C(CNC(=O)c1sc2ccccc2c1Cl)NC1CC1	aSyn UTR act -118.3
CC(=O)O[C@]1(C(C)=O)CC[C@H]2[C@@H]3C=CC4=CC(=O)C=C[C@]4(C)[C@H]3CC[C@@]21C	aSyn UTR act -83
O=C(Nc1ccc(CN2CCOCC2)cc1)c1ccco1	aSyn UTR act -69
Cc1oc(-c2ccc(-c3ccccc3)cc2)nc1CN1CCN(CC(=O)N(C)C)CC1	aSyn UTR act -143.1
COc1cccc(/C=N/Nc2ncnc3scc(-c4ccccc4)c23)c1O	none
CC(C)c1ccc(C(=O)N(c2ccccn2)C(C)c2ccco2)cc1 (configuration not stated)	aSyn UTR act -161
O=C(Nc1nc2c(F)c(F)c(F)cc2s1)c1ccco1	aSyn UTR act -178.7
O=c1c2ccccc2nc2c3ccccc3c(NCc3ccco3)nn12	aSyn UTR act -81.5
CC(C)/C(=N/Nc1ccccc1[N+](=O)[O-])c1ccccc1	aSyn UTR act -86
COc1cccc2c1C(=O)c1c(O)c3c(c(O)c1C2=O)C[C@](O)(C(C)=O)C[C@H]3O[C@@H]1C[C@@H](N)[C@@H](O)[C@@H](C)O1	none
O=C(Cn1cnc2ccccc2c1=O)c1ccc2ccccc2c1	aSyn UTR act -140
COc1ccc(/C=C/C2=NN(C)C(=O)CC2)cc1	aSyn UTR act -120
Cc1ccc(O)c(C2=Nc3ccccc3C2(C)C)c1	aSyn UTR act -157
O=C(c1cnc2nc3ccccc3n2c1)c1cc(F)ccc1O	aSyn UTR act -77.5
CNC(C)C#Cc1ccc2oc3cccc(OC)c3c(=O)c2c1 (configuration not stated)	aSyn UTR act -128
Cc1cccnc1NC(=S)NC(=O)c1oc2ccccc2c1C	aSyn UTR act -226
c1ccc2c(c1)CCN(c1ncnc3c1[nH]c1ccccc13)C2	aSyn UTR act -102.0
COc1ccc(-c2nc3c4ccccc4[nH]c(=O)n3n2)cc1	aSyn UTR act -82
c1ccc(Oc2cc(-c3ccccc3)ncn2)cc1	aSyn UTR act -124
Cc1cccc(C)c1N1CCN(C(=O)Nc2ccc3c(c2)OCCO3)CC1	aSyn UTR act -73.7
Cc1ccc(-c2csc3nc(C)n(N)c(=O)c23)o1	aSyn UTR act -130
OCc1nc2ccccc2n1CCCOc1ccc(Br)cc1	aSyn UTR act -104
O=C1Nc2cc(C(=O)NCCCN3CCCC3)ccc2S/C1=C\c1ccccc1	aSyn UTR act -93.6
NC(=S)NC(=O)/C=C/c1ccccc1	aSyn UTR act -111.0
CSc1nnc2c(n1)[nH]c1c(C)cccc12	aSyn UTR act -107
C/C(=N\Nc1nc(-c2ccccc2)cs1)c1cccs1	aSyn UTR act -280
